Laboratory results published in PubChem BioAssay (NCATS).
Inconclusive results are not listed. Entries that show only a call come without a potency. Calls of active or inactive are those of the source. Calls follow the shape of the dose curve; as a rule, active = well fitted cell-killing curve with a large enough effect; inconclusive = small, poorly fitted or top-dose-only effect, or effect the other way; inactive = no such curve, though single readings can be large or run the other way.
Potency is read from the fitted curve at half-maximal effect.

Assay: Cell Viability - LYMP2-005 (AID 967)
Conditions: LYMP2-005 lymphoblastoid cell viability; series mostly up to 92.2 µM
From the text: NIH Chemical Genomics Center [NCGC]
NIH Molecular Libraries Screening Centers Network [MLSCN]
National Institutes of Environmental Health Sciences [NIEHS]
National Toxicology Program [NTP]
We have developed a 1536-well cell-based assay for quantitative high throughput screening (qHTS) against a number of cell lines to determine in vitro cytotoxicity of small molecules. This particular assay uses a human lymphoblastoid cell line (LYMP2-005) purchased from Coriell Institute for Medical Research.
NCGC Assay Protocol Summary:
The CellTiter-Glo luminescent cell viability assay (Promega) is a homogeneous method to measure the number of viable cells in culture. The end point readout of this assay is based on quantitation of intracellular ATP, an indicator of metabolic activity, using the luciferase reaction. Luciferase catalyzes the oxidation of beetle Luciferin to oxyluciferin and light in the presence of ATP. The luminescent signal is proportional to amount of ATP present.
Using the CellTiter-Glo luminescent cell viability assay, the amount of cellular ATP was measured in the lymphoblastoid cell line with complete culture medium following compound treatment for 24 hours. The assay was performed in opaque white Kalypsys 1536-well plates. In the screen, tetraoctylammonium bromide was used as positive control. Library compounds were measured for their ability to cause acute toxicity in the cell line, as reflected by a decrease in intracellular ATP levels, in a concentration-dependent manner. […] AC50 values were determined from concentration-response data modeled with the standard Hill equation.
qHTS protocol for CellTiter Glo lymphoblastoid cellular assay
[Step] [Parameter] [Value] [Description]
1. Reagent; 5 uL; 2500 lymphoblastoid cells/well
2. Time; 5 hr; 37 C incubation
4. Controls; 23 nL; Tetraoctylammonium bromide 6.4pM to 92 uM
5. Time; 24 hr; 37 C incubation
6. Reagent; 5 uL; CellTiter Glo reagent
7. Time; 30 min; Room Temperature
8. Detection; Luminescence; Viewlux plate reader
Keywords: cell viability, cytotoxicity, lymphoblastoid cell line, luminescence, NTPHTS, NTPHTS_NCGC, NIEHS, DSSTox, MLSMR, MLSCN, NIH Roadmap, qHTS, NCGC
In the case of `Nc1ccc(Br)cc1`, the Potency is reported as “inactive”.
In the case of `C=CCOC(=O)c1ccccc1N`, the Potency is reported as “inactive”.
For `Cc1ccc2ccccc2c1`, the Potency was “inactive”.
With `CCCSC(=O)Cl` the Potency was “inactive”.
With `O=C(Cl)/C=C/C(=O)Cl` the Potency was “inactive”.
With `C=CC1CC=CCC1` (stereo not given) the Potency was “inactive”.
For `O=[N+]([O-])c1cccc2ccccc12`, the Potency was “inactive”.
In the case of `Cc1ccc([N+](=O)[O-])cc1C`, the Potency is reported as “inactive”.
In the case of `CCN(CC)c1ccccc1`, the Potency is reported as “inactive”.
With `C=C(Cl)Cl` the Potency was “inactive”.
In the case of `C=CCOC(C)=O`, the Potency is reported as “inactive”.
For `CC(=O)[O-].CC(=O)[O-].O.O.O.[Pb+2]`, the Potency was “inactive”.
With `c1ccc(-c2ccccc2)cc1` the Potency was “inactive”.
With `COC(=O)NC(=S)Nc1ccccc1NC(=S)NC(=O)OC` the Potency was “inactive”.
With `C[C@]12CC[C@H]3[C@@H](CCC4=CC(=O)CC[C@@]43C)[C@@H]1CC[C@@H]2O` the Potency was “inactive”.
For `O=C=NC1CCCCC1`, the Potency was “inactive”.
In the case of `O=[N+]([O-])c1ccc(Cl)c(Cl)c1`, the Potency is reported as “inactive”.
In the case of `ClCBr`, the Potency is reported as “inactive”.
In the case of `NC(=S)Nc1ccccc1`, the Potency is reported as “inactive”.
For `COc1ccc(N)cc1`, the Potency was “inactive”.
In the case of `COP(=S)(OC)Oc1ccc([N+](=O)[O-])cc1`, the Potency is reported as “inactive”.
With `CCOP(=S)(OCC)SCSC(C)(C)C` the Potency was “inactive”.
In the case of `ClC(Cl)=C(Cl)Cl`, the Potency is reported as “inactive”.
With `ClC(Cl)(Cl)c1ccccc1` the Potency was “inactive”.
In the case of `C[C@H]1CCCC(=O)CCC/C=C/c2cc(O)cc(O)c2C(=O)O1`, the Potency is reported as “inactive”.
With `CC(C)(OO)c1ccccc1` the Potency was 39.8 µM (active).
In the case of `CCCCCCCCCc1ccc(O)cc1`, the Potency is reported as “inactive”.
In the case of `CCCCCCCC(=O)Cl`, the Potency is reported as “inactive”.
With `CCCCOC(=O)c1ccccc1C(=O)OCCCC` the Potency was “inactive”.
With `Nc1ccccc1Cl` the Potency was “inactive”.
In the case of `Cc1ccc(O)c(C)c1`, the Potency is reported as “inactive”.
With `Brc1ccccc1` the Potency was “inactive”.
In the case of `C=CC(=C)C`, the Potency is reported as “inactive”.
For `Clc1nc(Cl)nc(Cl)n1`, the Potency was “inactive”.
With `CCOc1ccc(N)cc1` the Potency was “inactive”.
With `ClC(Cl)=C(c1ccc(Cl)cc1)c1ccc(Cl)cc1` the Potency was “inactive”.
For `Clc1ccc2ccccc2c1`, the Potency was “inactive”.
With `COc1ccc(C=O)cc1OC` the Potency was “inactive”.
With `CC(C)(C)OOC(C)(C)C` the Potency was “inactive”.
With `O=C(O)COc1ccc(Cl)cc1Cl` the Potency was “inactive”.
